# Assay results published in PubChem BioAssay (EPA / NIEHS).
# Calls of active or inactive are those of the source. The calls were made as follows: active = hit-call score of the fitted dose curve at least 0.9, where 1 is the maximum; inactive = score below 0.9.
# Experiment: CCTE_Harrill_HTTr_Viability_MCF7: CCTE's 6-hour Cell Viability Assessment for the High-Throughput Transcriptomics (HTTr) Platform, in MCF-7 cells cultured in DMEM + 10% fetal bovine serum, Harrill Lab (AID 2284010)
# How it was run: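 Read-out is propidium iodide gain of signal by high-content imaging, reflecting membrane integrity loss. Measurements are taken 6 h after dosing, eight concentrations per chemical, with DMSO serving as baseline for bidirectional curve fitting.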
row,SMILES,outcome
1,CC[C@H]1OC(=O)[C@H](C)[C@@H](O[C@H]2C[C@@](C)(OC)[C@@H](O)[C@H](C)O2)[C@H](C)[C@@H](O[C@@H]2O[C@H](C)C[C@H](N(C)C)[C@H]2O)[C@](C)(O)C[C@@H](C)C(=O)[C@H](C)[C@@H](O)[C@]1(C)O,inactive
2,O=c1[nH]c2ccc(S(=O)CCN3CCC(Cc4ccc(F)cc4)CC3)cc2o1 (stereo not drawn),inactive
3,CC(=O)OCCC(C)C,inactive
4,Cn1c(=O)c2c(ncn2C)n(C)c1=O,inactive
5,CCCCCCCCO,inactive
6,CC[C@H]1CC[C@H](NCc2cc3c(cc2OC)[C@H]2C[C@H]2C(=O)N3C)[C@H](c2ccccc2)N1,inactive
7,CCOC(=O)CC(CC(=O)OCC)(OC(C)=O)C(=O)OCC,inactive
8,COc1cccc(-c2ccc(/C=C\CN3CCCCCC3)cc2Cl)c1,inactive
9,COc1ccc2sc(C(=O)Nc3nnn[nH]3)c(OC(C)C)c2c1,inactive
10,COc1ccc(/C=C/S(=O)(=O)NC(=O)c2ccc(C)cc2Cl)cc1,inactive
11,CCOC(=O)COc1ccc2c(c1)CC(NCC(O)c1cccc(Cl)c1)CC2 (stereo not drawn),inactive
12,O=C(O)CCN(C1(C(=O)NO)CCCC1)S(=O)(=O)c1ccc(Oc2ccc(F)cc2)cc1,inactive
13,CCCCCCCCCCCCc1ccccc1,inactive
14,CNCc1ccc(NC(=O)c2c[nH]c3c2C(=O)CCC3)cc1,inactive
15,CN(C)c1ccc(Cc2ccc(N(C)C)cc2)cc1,inactive
16,O=c1n(CC2CO2)c(=O)n(CC2CO2)c(=O)n1CC1CO1 (stereo not drawn),inactive
17,CC(C)=CCCC(C)=CC=O,inactive
18,O=C(O)CC(O)C(=O)O (stereo not drawn),inactive
19,CC(C)CCO,inactive
20,O=C(NS(=O)(=O)/C=C/c1ccccc1)c1ccc(F)cc1Cl,inactive
21,CCCCC(CC)COC(=O)CCCCCCCCC(=O)OCC(CC)CCCC (stereo not drawn),inactive
22,CC(=O)OC[C@H]1O[C@@](COC(C)=O)(O[C@H]2O[C@H](COC(C)=O)[C@@H](OC(C)=O)[C@H](OC(C)=O)[C@H]2OC(C)=O)[C@@H](OC(C)=O)[C@@H]1OC(C)=O,inactive
23,On1ccccc1=S,inactive
24,Cn1cnc([N+](=O)[O-])c1Sc1ncnc2nc[nH]c12,inactive
25,O=P(OC(CCl)CCl)(OC(CCl)CCl)OC(CCl)CCl,inactive
26,Cc1c(-c2cccnc2)c2ccccc2n1CCCCC(=O)O,inactive
27,CCn1nc(Cc2ccccc2)cc1C1CCN(C[C@H]2C[C@H](N(C)[C@@H](C(=O)O)C(C)C)C[C@@H]2c2cccc(F)c2)CC1,inactive
28,CC(C)=CCC/C(C)=C/CO,inactive
